# About 79,000 compounds went through this panel and 15% of them were active in at least one assay; those are over-represented in the sample as a whole. Values without a mark were called inactive. The source made the active and inactive calls. Cut-off read from the data, not from the text of the source: active = growth inhibition above about 70%; inactive = the rest.
# Assays:
# [1] = NCI Yeast Anticancer Drug Screen. Data for the wt2 strain (AID 169);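 note: 0% = growth of vehicle-treated yeast cultures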; details: S. cerevisiae wt2 strain growth inhibition, stronger effect = higher value
# How it was run: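 Read-out: growth inhibition versus vehicle-treated control cultures after compound exposure of the yeast strain.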
# [2] = NCI Yeast Anticancer Drug Screen. Data for the mlh1 strain (AID 171);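 note: 0% = growth of vehicle-treated control cultures of the same strain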; details: S. cerevisiae mlh1 strain growth inhibition, stronger effect = higher value
# How it was run: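 Read-out: growth inhibition versus vehicle controls. Strain: engineered yeast with a defined DNA repair or cell cycle defect, compound-treated.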
# [3] = NCI Yeast Anticancer Drug Screen. Data for the sgs1 strain (AID 173);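 note: 0% = growth of vehicle-only control cultures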; details: S. cerevisiae sgs1 mutant, stronger effect = higher value
# How it was run: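 Read-out: yeast growth inhibition relative to vehicle controls, following compound exposure of a strain with a defined DNA repair/cell cycle alteration.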
# [4] = NCI Yeast Anticancer Drug Screen. Data for the mlh1 rad18 strain (AID 175); details: S. cerevisiae mlh1 rad18 strain growth inhibition, stronger effect = higher value
# How it was run: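 Yeast w/ defined DNA-repair lesions; compound exposure; growth vs vehicle controls → % inhibition.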
# [5] = NCI Yeast Anticancer Drug Screen. Data for the rad18 strain (AID 177); details: S. cerevisiae rad18 mutant growth inhibition, stronger effect = higher value
# How it was run: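 Readout: growth inhibition vs vehicle controls. Cells: genetically altered yeast strain, DNA repair defect.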
# [6] = NCI Yeast Anticancer Drug Screen. Data for the rad52 strain (AID 147);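 note: 0% = growth of vehicle-treated control cultures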; details: S. cerevisiae rad52 mutant growth inhibition, stronger effect = higher value
# How it was run: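 Read-out: growth inhibition versus vehicle-treated controls. Cells were a DNA repair-deficient yeast strain treated with compounds.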
# [7] = NCI Yeast Anticancer Drug Screen. Data for the wt1 strain (AID 149);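 note: 0% = growth of vehicle-treated wt1 cultures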; details: S. cerevisiae wt1 strain (SPY 50644) growth inhibition, stronger effect = higher value
# How it was run: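 wt1 yeast, compound-treated; % growth inhibition vs vehicle control.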
# [8] = NCI Yeast Anticancer Drug Screen. Data for the rad50EPP+ strain (AID 151);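 note: 0% = growth of vehicle-treated control cultures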; details: S. cerevisiae rad50 mutant strain, stronger effect = higher value
# How it was run: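 Growth inhibition read against vehicle controls in rad50EPP+ yeast, a strain altered in DNA damage repair, after compound exposure.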
# [9] = NCI Yeast Anticancer Drug Screen. Data for the mgt1 strain (AID 153); details: S. cerevisiae mgt1 mutant growth inhibition, stronger effect = higher value
# How it was run: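 mgt1 yeast grown with test compound; read-out is growth inhibition versus vehicle-treated cultures.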
# [10] = NCI Yeast Anticancer Drug Screen. Data for the rad50 strain (AID 155);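 note: 0% = growth of vehicle-only cultures of the same strain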; details: S. cerevisiae rad50 strain growth inhibition, stronger effect = higher value
# How it was run: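 Genetically altered yeast (DNA repair pathway); compound treatment; growth inhibition vs vehicle ctrl.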
# [11] = NCI Yeast Anticancer Drug Screen. Data for the mec2-1 strain (AID 157); details: S. cerevisiae mec2-1 strain, stronger effect = higher value
# How it was run: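 Yeast mec2-1 mutant treated with compound. Readout: growth inhibition vs vehicle controls.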
# [12] = NCI Yeast Anticancer Drug Screen. Data for the rad14 strain (AID 159);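 note: 0% = growth of vehicle-treated control cultures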; details: S. cerevisiae rad14 strain growth inhibition, stronger effect = higher value
# How it was run: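 Test compounds were applied to a repair-deficient yeast strain. Its growth was then compared with that of cultures given vehicle alone, and inhibition was expressed relative to those controls.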
# [13] = NCI Yeast Anticancer Drug Screen. Data for the sgs1 mgt1 strain (AID 161);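 note: 0% = growth of cultures given vehicle only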; details: S. cerevisiae sgs1 mgt1 strain, stronger effect = higher value
# How it was run: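 Mutant yeast exposed to compound; growth scored against vehicle-only wells.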
# [14] = NCI Yeast Anticancer Drug Screen. Data for the CLN2oe strain (AID 163);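 note: 0% = growth of vehicle-only control cultures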; details: S. cerevisiae CLN2oe strain, stronger effect = higher value
# How it was run: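 Read-out: yeast growth inhibition, expressed relative to vehicle-only controls. The strain bears an engineered cell-cycle alteration.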
# [15] = NCI Yeast Anticancer Drug Screen. Data for the cln2 rad14 strain (AID 165);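 note: 0% = growth equal to vehicle treated cultures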; details: S. cerevisiae cln2 rad14 strain, stronger effect = higher value
# How it was run: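 cln2 rad14 yeast strain; compound exposure; growth inhibition read vs vehicle controls.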
# [16] = NCI Yeast Anticancer Drug Screen. Data for the bub3 strain (AID 167); details: S. cerevisiae bub3 mutant strain, stronger effect = higher value
# How it was run: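 Yeast carrying a defined mutation is treated with each compound, and growth is compared with that of vehicle-exposed cells to give inhibition.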
# [17] = at 5.0 µM (retest, dose inferred, filed as 0.5)
# [18] = at 50.0 µM (retest, dose inferred, filed as 5.0)
structure (smiles),measurement,setting,value
CNc1ccc(Cc2c[nH]c3ccccc23)cc1,growth inhibition,[1]; at 33.0 µM,-5%
same,growth inhibition,[1]; at 100.0 µM,13%
same,growth inhibition,[2]; at 1.2 µM,-35%
same,growth inhibition,[2]; at 3.7 µM,-41%
same,growth inhibition,[2]; at 11.0 µM,-25%
same,growth inhibition,[2]; at 33.0 µM,15%
same,growth inhibition,[2]; at 100.0 µM,27%
same,growth inhibition,[3]; at 1.2 µM,-30%
same,growth inhibition,[3]; at 3.7 µM,-30%
same,growth inhibition,[3]; at 11.0 µM,-31%
same,growth inhibition,[3]; at 33.0 µM,11%
same,growth inhibition,[3]; at 100.0 µM,28%
same,growth inhibition,[4]; [17],35%
same,growth inhibition,[4]; [18],79% (active)
same,growth inhibition,[4]; at 50.0 µM,84.8% (active)
same,growth inhibition,[5]; at 1.2 µM,-54%
same,growth inhibition,[5]; at 3.7 µM,-64%
same,growth inhibition,[5]; at 11.0 µM,-51%
same,growth inhibition,[5]; at 33.0 µM,-8%
same,growth inhibition,[5]; at 100.0 µM,20%
O=C(/C=C/c1cccc(Br)c1)c1ccc(Cl)cc1,growth inhibition,[6]; at 1.2 µM,-26%
same,growth inhibition,[6]; at 3.7 µM,-14%
same,growth inhibition,[6]; at 11.0 µM,-6%
same,growth inhibition,[6]; at 33.0 µM,28%
same,growth inhibition,[6]; at 100.0 µM,76% (active)
same,growth inhibition,[7]; at 1.2 µM,-46%
same,growth inhibition,[7]; at 3.7 µM,-44%
same,growth inhibition,[7]; at 11.0 µM,-12%
same,growth inhibition,[7]; at 33.0 µM,9%
same,growth inhibition,[7]; at 100.0 µM,63%
same,growth inhibition,[8]; at 1.2 µM,-62%
same,growth inhibition,[8]; at 3.7 µM,-22%
same,growth inhibition,[8]; at 11.0 µM,-25%
same,growth inhibition,[8]; at 33.0 µM,-13%
same,growth inhibition,[8]; at 100.0 µM,2%
same,growth inhibition,[9]; at 1.2 µM,-40%
same,growth inhibition,[9]; at 3.7 µM,-36%
same,growth inhibition,[9]; at 11.0 µM,-13%
same,growth inhibition,[9]; at 33.0 µM,32%
same,growth inhibition,[9]; at 100.0 µM,70% (active)
same,growth inhibition,[10]; at 1.2 µM,-9%
same,growth inhibition,[10]; at 3.7 µM,0%
same,growth inhibition,[10]; [17],35%
same,growth inhibition,[10]; at 11.0 µM,27%
same,growth inhibition,[10]; at 33.0 µM,66%
same,growth inhibition,[10]; [18],47%
same,growth inhibition,[10]; at 50.0 µM,81.9% (active)
same,growth inhibition,[10]; at 100.0 µM,82% (active)
same,growth inhibition,[11]; at 1.2 µM,-65%
same,growth inhibition,[11]; at 3.7 µM,-68%
same,growth inhibition,[11]; [17],32%
same,growth inhibition,[11]; at 11.0 µM,-51%
same,growth inhibition,[11]; at 33.0 µM,-18%
same,growth inhibition,[11]; [18],47%
same,growth inhibition,[11]; at 50.0 µM,73% (active)
same,growth inhibition,[11]; at 100.0 µM,53%
same,growth inhibition,[12]; at 1.2 µM,-67%
same,growth inhibition,[12]; at 3.7 µM,-46%
same,growth inhibition,[12]; at 11.0 µM,-49%
same,growth inhibition,[12]; at 33.0 µM,-15%
same,growth inhibition,[12]; at 100.0 µM,46%
same,growth inhibition,[13]; [17],4%
same,growth inhibition,[13]; [18],60%
same,growth inhibition,[14]; at 1.2 µM,-17%
same,growth inhibition,[14]; at 3.7 µM,-19%
same,growth inhibition,[14]; at 11.0 µM,-13%
same,growth inhibition,[14]; at 33.0 µM,-12%
same,growth inhibition,[14]; at 100.0 µM,36%
same,growth inhibition,[15]; [17],46%
same,growth inhibition,[15]; [18],48%
same,growth inhibition,[16]; at 1.2 µM,-16%
same,growth inhibition,[16]; at 3.7 µM,-7%
same,growth inhibition,[16]; [17],52%
same,growth inhibition,[16]; at 11.0 µM,38%
same,growth inhibition,[16]; at 33.0 µM,57%
same,growth inhibition,[16]; [18],84% (active)
same,growth inhibition,[16]; at 100.0 µM,82% (active)
same,growth inhibition,[1]; at 1.2 µM,-31%
same,growth inhibition,[1]; at 3.7 µM,-28%
same,growth inhibition,[1]; at 11.0 µM,-19%
same,growth inhibition,[1]; at 33.0 µM,20%
same,growth inhibition,[1]; at 100.0 µM,72% (active)
same,growth inhibition,[2]; at 1.2 µM,-30%
same,growth inhibition,[2]; at 3.7 µM,-19%
same,growth inhibition,[2]; at 11.0 µM,-7%
same,growth inhibition,[2]; at 33.0 µM,19%
same,growth inhibition,[2]; at 100.0 µM,76% (active)
same,growth inhibition,[3]; at 1.2 µM,-67%
same,growth inhibition,[3]; at 3.7 µM,-42%
same,growth inhibition,[3]; at 11.0 µM,-7%
same,growth inhibition,[3]; at 33.0 µM,31%
same,growth inhibition,[3]; at 100.0 µM,73% (active)
same,growth inhibition,[4]; [17],26%
same,growth inhibition,[4]; [18],56%
same,growth inhibition,[4]; at 50.0 µM,75.3% (active)
same,growth inhibition,[5]; at 1.2 µM,-37%
same,growth inhibition,[5]; at 3.7 µM,-13%
same,growth inhibition,[5]; at 11.0 µM,30%
same,growth inhibition,[5]; at 33.0 µM,61%
same,growth inhibition,[5]; at 100.0 µM,84% (active)

# Reference: PubChem BioAssay (NCI)
